# Screening data from PubChem BioAssay.
# TrxR1 inh: rat TrxR1 inhibition. 390,000 compounds, 1% hits. recombinant rTrxR1, NADPH fluorescence consumption, selenite substrate. Potency, µM (highest dose often 114 µM), inactives show at the highest dose activity change, negative = inhibition, most hits filed as inhibitors. O89049; further: potency means the concentration at half of the fitted maximal effect; nearly all actives have a fitted effect of over 65% in size
#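 Rat TrxR1 (90 nM in the dispensed reagent) was pre-reduced with 400 uM NADPH for 5 min at room temperature, then incubated with compound for 15 min. After 400 uM selenite was added, NADPH fluorescence (Ex 340/Em 450 nm) was followed for 8 min.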
# GALK inhibitor: inhibitors of human galactokinase | Potency, µM (top dose mostly 57.5 µM), inactives show at the highest dose activity change, negative = inhibition, most hits filed as inhibitors | 270,000 compounds, 0.007% hits | Purified GALK, Kinase-Glo residual ATP luminescence; further: potency means the concentration at half of the fitted maximal effect
#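 Quantitative HTS: GALK 5 nM, ATP 35 uM, galactose 100 uM, 1 h room temperature, then luciferase-based ATP detection.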
# KAT2A inh: inhibitors of human GCN5L2 histone acetyltransferase; GCN5L2 HAT assay, ThioGlo1 CoA-SH fluorescence; Potency, µM (highest dose often 58.9 µM), for the others: at the highest dose activity change, negative = inhibition, usual class: inhibitors; 390,000 compounds, 0.21% hits; further: potency means the concentration at half of the fitted maximal effect
# Target sequence (Q92830 whole entry, looked up): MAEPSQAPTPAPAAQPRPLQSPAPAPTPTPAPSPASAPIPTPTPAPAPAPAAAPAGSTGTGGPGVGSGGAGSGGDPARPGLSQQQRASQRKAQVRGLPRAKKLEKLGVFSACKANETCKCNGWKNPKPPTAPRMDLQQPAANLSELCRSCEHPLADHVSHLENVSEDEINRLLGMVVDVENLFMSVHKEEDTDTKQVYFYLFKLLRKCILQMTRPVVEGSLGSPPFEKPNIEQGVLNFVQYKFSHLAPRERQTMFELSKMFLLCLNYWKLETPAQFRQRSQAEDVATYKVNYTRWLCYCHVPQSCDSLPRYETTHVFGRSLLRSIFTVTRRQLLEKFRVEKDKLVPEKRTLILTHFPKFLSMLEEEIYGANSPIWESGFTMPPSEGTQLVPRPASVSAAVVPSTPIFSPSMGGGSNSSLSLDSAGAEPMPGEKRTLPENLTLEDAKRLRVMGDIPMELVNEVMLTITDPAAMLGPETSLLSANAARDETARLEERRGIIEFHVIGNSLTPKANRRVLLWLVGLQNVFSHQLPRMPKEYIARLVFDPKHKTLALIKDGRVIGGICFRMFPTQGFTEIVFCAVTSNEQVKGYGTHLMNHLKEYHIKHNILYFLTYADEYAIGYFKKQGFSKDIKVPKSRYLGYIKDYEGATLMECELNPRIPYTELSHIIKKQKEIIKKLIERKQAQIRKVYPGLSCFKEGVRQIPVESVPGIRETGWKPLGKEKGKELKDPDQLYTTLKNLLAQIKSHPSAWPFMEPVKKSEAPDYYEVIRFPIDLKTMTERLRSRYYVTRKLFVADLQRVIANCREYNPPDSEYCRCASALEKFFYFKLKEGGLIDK
#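 Enzyme at 20nM final was mixed with library compounds for 15 min at room temperature. Peptide H3(1-25) at 75uM, acetyl-CoA at 70uM and ThioGlo1 at 50uM were then added. Plates were read immediately and after 20 min (Ex340nm/Em540nm).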
# Giardia killer: kills Giardia lamblia | Giardia lamblia trophozoite viability | activity change, % at 7.66 µM, hits read low | 340,000 compounds, 0.15% hits | AID 540267; in the data active means activity change below about -80%; inconclusive means between about -30% and that limit;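 further: parasites exposed to compound for two days anaerobically before the ATP read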
#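 Giardia lamblia trophozoites (100 cells/well) were incubated with compounds for 48 h at 37 deg C under anaerobic conditions. Viability was read as ATP content by one-step luminescence after 15-30 min at room temperature.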
# Pin1 inhibitor: blocks the human prolyl isomerase Pin1. Q13526. 390,000 compounds, 0.009% hits. AID 504891. Pin1 FP peptide displacement, HiFluor488, 10 min. Potency, µM (titrated, usually from 115 µM), for the others: at the top dose activity, negative = inhibition, usual class: inhibitors; active means well fitted inhibition curve with a large enough effect in the polarisation, with a control signal flat, not every such curve was filed as active; inconclusive means small, poorly fitted or top-dose-only effect, or effect the other way, or a change in a side signal; inactive means no such curve, though single readings can be large or run the other way; the % refers to the polarisation; further: potency means the concentration at half of the fitted maximal effect
# TrxR1 substrate: substrates of rat thioredoxin reductase 1. 390,000 compounds, 0.01% hits. AID 588456. Potency, µM (top dose mostly 114 µM), for the others: at the top dose activity change, negative = substrate turnover. purified TrxR1 substrate turnover, NADPH consumption readout; further: potency means the concentration at half of the fitted maximal effect; nearly all actives have a fitted effect of over 50% in size
#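 Rat TrxR1, dispensed at 90 nM, was prereduced with 400 uM NADPH (final) for 5 min at ~22 deg C, then incubated with compound 15 min before 400 uM selenite. A first-read NADPH fluorescence drop versus no-compound background flagged substrates.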
# * marks the source's active call; other numbers are inactive results; ? = inconclusive; · = no result shown; ! = not confirmed by another sample; [ ] = another dose, or the depositor's remark. Hits are enriched below; roughly 1.3% of the tested compounds scored in any of these assays. Unless noted, the call rests on the fitted dose curve; in most records, active means well fitted curve in the direction sought with a large enough effect; inconclusive means small, poorly fitted or top-dose-only effect, or another doubt; inactive means no such curve, though single readings can be large; an effect the other way counts as inactive or inconclusive. On the % scale 0 is the no-effect control and ±100 the full control effect.
SMILES,TrxR1 inh,GALK inhibitor,KAT2A inh,Giardia killer,Pin1 inhibitor,TrxR1 substrate
COc1ccc(C2c3c(nc(CCc4ccccc4)[nH]c3=O)Oc3ccc4ccccc4c32)cc1OC (stereo not given),·,·,·,·,58%,·
O=C1NC(=O)/C(=C\c2ccc(N3CCOCC3)o2)N1,8.9µM*,0%,-9%,1,?,-22%
CCCCCCCCCCCCCCCCSCC(COC)COP(=O)([O-])OCC[N+](C)(C)C (stereo not given),·,·,-13%,·,·,·
COc1ccc(-c2cc3ccccc3oc2=O)cc1NC(=O)c1ccc([N+](=O)[O-])o1,-8%,7%,-5%,-94*,3%,-9%
CCS(=O)(=O)c1cc([N+](=O)[O-])c(Sc2ccccc2NC(C)=O)s1,8.9µM*,·,-11%,18,-8%,10%[57.1 µM]
COc1ccccc1-c1cc(C(F)(F)F)nc(S(=O)(=O)CCCC(=O)Nc2cc(OC)c(OC)c(OC)c2)n1,22µM*,·,-1%,·,?,-5%
CN(C(=O)c1ccncc1)c1nnc(-c2ccccn2)s1,?,-1%,-2%,-1,3%,19%
O=C(NCCc1ccccc1)c1ccc(=O)oc1,-19%,-2%,-7%,-16,-1%,-19%
O=C(/C=C/c1ccco1)N1CCCC(c2ccccc2)C1 (stereo not given),32µM*,0%,-9%,-1,0%,0%
Cc1ccc(NC(=O)CSCC(=O)N(C)CC(=O)Nc2ccccc2C(F)(F)F)cc1,4%[57.1 µM],·,-2%,4,-1%,6%[57.1 µM]
CCCC(=O)C1=C(N(C)c2ccccc2)CC(C)(C)CC1=O,1%,0%,-1%,3,-14%,-5%
N#C/C(=C(/O)c1ccc([N+](=O)[O-])o1)c1nc2ccccc2[nH]1,-20%,0%,-7%,-92*,4%,-4%
C#CCOCCOCCOCCNc1nc(N2CCN(C(=O)CCCCCCCCCCNC(=O)Cn3cc(CCCCCN)nn3)CC2)nc(N2CCN(C(=O)CCCCCCCCCCNC(=O)[C@@H](CCC(=O)O)n3cc(CCCCCN)nn3)CC2)n1,-56%,·,-3%,7,7%,1%
CCOC(=O)C1(Cc2cccc(OC)c2)CCCN(C(=O)c2ccc(OC)o2)C1 (stereo not given),50µM*,-6%,0%,10,6%,4%
CCOC(=O)C1(C)Oc2ccccc2C(C(=O)OC)=C1C(=O)OC (stereo not given),32µM*,·,-7%,-25,-3%,2%
COc1cccc(NC(=O)CSc2ccc(-c3ccco3)nn2)c1,28µM*,-5%,-21%,-12,2%,5%
COc1ccccc1N1CCN(C(=O)c2nc(SC)ncc2Cl)CC1,14%,·,-3%,·,-1%,3%
CCOC(=O)C1=C(C)NC2=C(C(=O)c3ccccc32)C1c1ccc([N+](=O)[O-])o1 (stereo not given),?,4%,-18%,-95*,-2%,-10%[57.1 µM]
CCC(=O)NC(c1ccc(F)cc1)c1cc(Cl)c2cccnc2c1O (stereo not given),·,·,·,·,10%,·
CCCCCS(=O)(=O)c1oc(-c2cccs2)nc1S(=O)(=O)c1ccc(C)cc1,1.6µM*,·,-17%,·,40%,7%
Nc1ccc(CSc2ccc(Cl)cc2)c(Cl)c1,39%,·,·,-8,4%,14%[57.1 µM]
CSc1oc(-c2ccc(F)cc2)nc1S(=O)(=O)c1ccc(Br)cc1,19%,·,-3%,·,1%,10%
COc1ccc(NC2=C(Cl)C(=O)N(c3ccccc3)C2=O)c(OC)c1,13µM*,-2%,-1%,7,10%,2%
CC1=C(CC(=O)O)c2cc(F)ccc2/C1=C/c1ccc(S(C)=O)cc1 (stereo not given),35µM*,2%,0%,0,-4%,-4%
C/C(=N\NC(=S)NCc1ccccc1)c1ccccc1,16%,2%,-6%,20,5%,0%
SMILES,TrxR1 inh,GALK inhibitor,KAT2A inh,Giardia killer,Pin1 inhibitor,TrxR1 substrate
Nc1cccnc1Sc1cccc(Cl)c1,10µM*,·,-6%,1,?,19%
CC(=O)Nc1ccc(NC(=O)c2nc(S(=O)(=O)Cc3ccccc3)ncc2Cl)cc1,15%,-1%,-28%,-23,-9%,-2%
CCN1C(=O)[C@H]2[C@@H](c3ccc(-c4ccc(F)cc4)c(OC)c3)N[C@@](C)(C(=O)OC)[C@H]2C1=O,79µM*,·,-25%,19,1%,1%
O=[S+]([O-])(c1ccc2c(c1)OCCO2)N1CCN([S+](=O)([O-])c2c(F)cc(F)cc2Br)CC1,·,·,·,·,-3%,·
COc1ccc(-c2cc3ccccc3oc2=O)cc1,43%,·,·,-2,-1%,69%
Cc1ccc(NC(=O)CCn2nc(-c3ccccc3)c3ccccc3c2=O)c(C)c1,10%,·,-9%,·,14%,-3%
CC1=C(C#N)C(=O)NC(=O)/C1=C\c1ccc(-c2cc(C)c(C)cc2[N+](=O)[O-])o1,14µM*,-2%,?,-8,·,0%[57.1 µM]
CC(=O)O[C@@H]1[C@@H](O)CN[C@@H]1Cc1ccccc1,40µM*,·,·,-83*,-13%,-8%
CCOC(=O)N1CCN(c2cc(NCCO)c([N+](=O)[O-])c3nonc23)CC1,8%[57.1 µM],-1%,-3%,-11,4%,1%[57.1 µM]
O=C(Nc1nc2cc3c(cc2s1)OCCO3)C1=COCCO1,31%[57.1 µM],10%,-9%,-86*,1%,1%[57.1 µM]
CC(C)(C)n1ncc2c(=O)n(Cc3cccc(-c4ccccc4)c3)cnc21,2%,·,·,·,·,-3%
Cc1ccc(Nc2c(-c3ccc(C)o3)nc3ccccn23)cc1,?,·,·,13,1%,114%
O=C(Nc1ccc(Br)cc1)c1cc([N+](=O)[O-])cc([N+](=O)[O-])c1,7%,-2%,-21%,?,6%,-2%
COc1ccc(NC(=O)c2nc(S(=O)(=O)Cc3ccc(C)cc3)ncc2Cl)cc1,2.5µM*,·,2%,·,-1%,6%
O=C(O)c1cc(O)c2c(c1)[C@@H]([C@H]1c3cc(C(=O)O)cc(O)c3C(=O)c3c(O[C@@H]4O[C@H](CO)[C@@H](O)[C@H](O)[C@H]4O)cccc31)c1cccc(OC3O[C@H](CO)[C@@H](O)[C@H](O)[C@H]3O)c1C2=O (stereo not given in full),5%,·,0.5µM*,-24,·,-3%
CCOC(=O)N1CCN(c2cc(=O)n(-c3ccc(OC)cc3)c(=O)[nH]2)CC1,?,1%,2%,-11,-1%,9%
CCOC(=O)c1c(C)oc2ncnc(NCCCN3CCN(c4cc(C)ccc4C)CC3)c12,10%,·,-3%,·,-4%,-8%
O=C(N/N=C/c1ccco1)c1cc(-c2ccccc2)nc2ccccc12,22%,6%,-1%,7,7%,-7%
O=c1[nH]c(-c2ccc(-c3cccc(Cl)c3)o2)nc2ccccc12,50µM*,·,?,?,52%,13%
Nc1nc(Nc2ccccc2F)sc1C(=O)c1ccc(Cl)cc1,-15%,·,0%,·,0%,-5%
